Our source for the manual score values is PubChem BioAssay AID623911 (Vanderbilt High Throughput Screening Facility, 2012).

Among all 2,100 compounds or so, about 770 (37%) were called active. Some of the results follow. A number with no mark means an inactive call.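 The calls were made as follows: active = by-eye trace score of 1 for enhancers or -1 for inhibitors, so actives lie on both sides (some results past the limit were not filed as active); inactive = score 0, or 3 fluorescent, or 4 baseline rise.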

The target in this experiment is G protein-activated inward rectifier potassium channel 2 (Homo sapiens) + G protein-activated inward rectifier potassium channel 1 (Homo sapiens) (UniProt P48051+P48549). Put plainly: GIRK1/2 thallium flux modulators, retest, confirmation, cell-based, HEK293 rmGlu8/hGIRK1/2, FluoZin-2 (AID 623911). To be noted: HEK293 rmGlu8/hGIRK1/2, thallium flux FluoZin-2; actives lie on both sides; glutamate co-added at its EC20 level.
G protein-activated inward rectifier potassium channel 2 (Homo sapiens) + G protein-activated inward rectifier potassium channel 1 (Homo sapiens), sequence (P48051 whole entry, looked up): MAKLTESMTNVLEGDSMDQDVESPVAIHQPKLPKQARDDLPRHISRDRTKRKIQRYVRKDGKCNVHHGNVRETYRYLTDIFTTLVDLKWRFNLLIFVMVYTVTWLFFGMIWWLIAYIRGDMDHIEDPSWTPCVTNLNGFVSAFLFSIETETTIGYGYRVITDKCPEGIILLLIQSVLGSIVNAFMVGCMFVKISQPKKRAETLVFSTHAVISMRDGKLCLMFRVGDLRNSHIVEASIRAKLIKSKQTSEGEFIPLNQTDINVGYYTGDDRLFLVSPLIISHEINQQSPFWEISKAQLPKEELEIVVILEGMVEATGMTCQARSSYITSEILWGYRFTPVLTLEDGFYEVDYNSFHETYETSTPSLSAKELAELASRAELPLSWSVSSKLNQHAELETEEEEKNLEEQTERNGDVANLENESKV
G protein-activated inward rectifier potassium channel 2 (Homo sapiens) + G protein-activated inward rectifier potassium channel 1 (Homo sapiens), sequence (P48549 whole entry, looked up): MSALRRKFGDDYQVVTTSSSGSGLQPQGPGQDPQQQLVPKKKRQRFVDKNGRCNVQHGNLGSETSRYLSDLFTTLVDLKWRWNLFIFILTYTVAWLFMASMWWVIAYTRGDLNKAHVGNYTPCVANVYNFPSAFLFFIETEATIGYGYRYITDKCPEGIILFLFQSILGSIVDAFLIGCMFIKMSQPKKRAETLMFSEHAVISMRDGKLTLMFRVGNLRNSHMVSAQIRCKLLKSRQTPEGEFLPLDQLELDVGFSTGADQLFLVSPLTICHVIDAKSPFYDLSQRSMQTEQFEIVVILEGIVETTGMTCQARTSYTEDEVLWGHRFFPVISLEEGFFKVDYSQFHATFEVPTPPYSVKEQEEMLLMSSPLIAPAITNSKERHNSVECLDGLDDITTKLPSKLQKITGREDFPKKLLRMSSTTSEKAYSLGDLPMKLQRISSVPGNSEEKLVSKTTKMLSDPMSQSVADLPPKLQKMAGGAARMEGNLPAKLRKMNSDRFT
As for `CCOC(=O)Cc1csc(NC(=S)NC(=O)c2ccccc2Br)n1`, the manual score is 1 (active).
In the case of `Cc1ccc2c(c1)N(CC(=O)N(Cc1ccccn1)Cc1ccco1)C(=O)C(C(C)C)O2` (centres undefined) it was -0.5; in that of `N=c1c(C(=O)NCc2ccco2)cc2c(=O)n3ccccc3nc2n1CCc1ccccc1`, -1 (active).
Turning to `Cc1cccc(C(=O)NNC(=O)C(=O)NC(C)(C)C)c1`, the manual score is 1 (active).
Turning to `Cc1ccc(C(=O)NNC(=S)NC(=O)c2ccc(Cl)cc2)cc1`, the manual score is 1 (active).
On to `CC(NC(=O)C1CC=CCC1C(=O)O)C1CC2CCC1C2` (centres undefined), for which the manual score was 0.
On to `CCOC(=O)C1=C(C)NC(=O)NC1c1ccc(Br)o1` (centres undefined), for which the manual score was 0.
On to `Cc1ccc2nsnc2c1S(=O)(=O)Nc1cccc2nsnc12`, for which the manual score is 1 (active).
Next, `O=C(C1CCC(Cn2c(=S)[nH]c3ccccc3c2=O)CC1)N1CCN(c2ccccc2)CC1` (centres undefined): 0.
In the case of `Cc1cc(N2CCC(C)CC2)n2ncc(-c3ccccc3)c2n1` it was 0.
In the case of `O=C(NC(=S)Nc1ccc(N2CCCCC2)cc1)c1ccco1` it was 1 (active); in that of `Cc1ccc2c(c1)NC(=O)CC(c1ccccc1)=N2`, 0; in that of `Cc1ccc(C2CC2C(=O)NNC(=S)Nc2cccc(C)c2)cc1` (centres undefined), 0.
As to `CCCC(=O)Nc1ccc(NC(=O)C23CC4CC(CC(C4)C2)C3)cn1`, the manual score was 0.
In the case of `O=c1[nH]c(CS(=O)(=O)c2ccccc2)nc2ccccc12` it was 0; in that of `CCCCOC(=O)c1ccc(NC(=S)NC(=O)c2c(Br)c(C)nn2C)cc1`, 0; in that of `CCCCN(CCCC)C(=S)NC(=O)c1ccccc1Cl`, 1 (active).
In the case of `COc1ccc(N2CCN(c3nc4c(c(=O)n(C)c(=O)n4C)n3Cc3ccccc3)CC2)cc1` it was -1 (active).
As to `CCCCn1c(-c2ccc(Cl)cc2)nc2c(=O)n(C)c(=O)[nH]c21`, the manual score was 0.
Next, `Cc1ccc2c(Cl)cc(Cl)c(OCC(=O)NCc3ccco3)c2n1`: 1 (active).
Take `CC1CCN(c2ccccc2NC(=S)NC(=O)c2cccs2)CC1`: the manual score is 0.
Take `Cc1ccc(S(=O)(=O)CC(=O)Nc2ccc(S(=O)(=O)Nc3onc(C)c3C)cc2)cc1`: the manual score was -0.5.
In the case of `CCCc1noc2c1/C(=N\O)CC(CC(C)SCC)C2` (centres undefined) it was -1 (active).
For `CC(/C=N/n1c(COc2ccccc2)n[nH]c1=S)=C\c1ccccc1`, the manual score was 0.
In the case of `COCCn1nnnc1C(c1ccccc1)N1CCN(c2ccccc2)CC1` (centres undefined) it was 0; in that of `N/C(=N/O)c1nc(N2CCCC2)nc(N(c2ccccc2)c2ccccc2)n1`, -1 (active); in that of `COc1cccc2[nH]c3c(N4CCCC(C)C4)ncnc3c12` (centres undefined), -1 (active).
Regarding `CCNC(=S)N/N=C(\C)c1ccc(Cl)s1`, the manual score was 0.
Next, `CC(=O)Nc1cccc2c1C(=O)N(c1cccc(C)c1)C2=O`: 0; `Cc1ccc(NC(=S)Nc2ccc(Cl)c(Cl)c2)c(OC(F)F)c1`: 1 (active).
For the compound `Oc1cccc(Nc2nc(NCC3CCCO3)c3ccccc3n2)c1` (centres undefined), the manual score was -1 (active).
As to `O=C(NC(=S)Nc1ccccc1N1CCCCC1)c1ccco1`, the manual score was 0.
Consider `Cc1c(NC(=S)NC(NC(=O)CC(C)C)C(Cl)(Cl)Cl)c(=O)n(-c2ccccc2)n1C` (centres undefined), for which the manual score is 0.
As to `O=C(CSCCO)Nc1ccccc1`, the manual score was 0.
Next, `CCCCn1c(N)c(C(=S)NC(=O)CC(C)(C)C)c(=O)n(C)c1=O`: 1 (active); `O=P(CCCCCCCCCP(=O)(c1ccccc1)c1ccccc1)(c1ccccc1)c1ccccc1`: -1 (active); `Cc1occc1C(=O)Nc1cccc(C(F)(F)F)c1`: 0.
In the case of `CCOc1ccc(-c2nc(-c3ccncc3)no2)cc1OCC` it was 0.5; in that of `O=c1c2ccccc2nc(-c2cccc(Cl)c2)n1O`, 1 (active).
Consider `COc1ccc(NC(=S)Nc2ccc(OCc3ccccc3)cc2)cc1OC`, for which the manual score was 0.
In the case of `O=C(Cc1csc(Nc2nc(=S)[nH]c3ccccc23)n1)NCc1ccccc1Cl` it was 0.
Next, `CC(C)CN(C(=O)COC(=O)Cc1n[nH]c(=O)c2ccccc12)C1CCS(=O)(=O)C1` (centres undefined): 0; `C=CCN(CC=C)C(=S)NC(=O)c1ccc([N+](=O)[O-])cc1`: 1 (active); `CN(C)S(=O)(=O)c1cccc(NC(=O)COc2cccc(C#N)c2)c1`: 0.
In the case of `Cn1c(=O)cc(OCCCC(=O)NCc2ccc3c(c2)OCO3)c2ccccc21` it was 0; in that of `COc1ccc(C(=O)NC(=S)N(Cc2ccccc2)Cc2ccccc2)cc1`, 1 (active); in that of `CC(C)c1cc(C(F)(F)F)n2nc(C(=O)Nc3ccc4c(c3)OCO4)cc2n1`, 0.
Regarding `CCN(CC)C(=O)CSc1nnc(NC(=O)CCc2ccccc2)s1`, the manual score was 0.
In the case of `CNc1nc(Cl)nc(NC(C)(C)C)n1` it was 0; in that of `CCCCC(=O)Nc1ncc2c(n1)CC(C)(C)CC2=O`, 0.
Next, `CC(Nc1ccc(Br)cn1)c1cc(Cl)ccc1O` (centres undefined): 0.
Take `COc1ccc(C2CC(c3ccc(Cl)c(Cl)c3)Nc3nc(N)nn32)cc1` (centres undefined): the manual score is 1 (active).
In the case of `COc1ccc(-c2nnc(NC(=O)c3ccc(F)cc3)o2)cc1` it was 1 (active); in that of `O=C(NC(=S)NCc1ccccc1)c1ccccc1F`, 0.5.
Next, `Cc1c(C(=O)O)c(=S)sn1CCOc1ccccc1`: 0; `CN1C(=O)C2(C(C#N)=C(N)N(c3cc(Cl)cc(Cl)c3)C3=C2C(=O)CCC3)c2ccccc21` (centres undefined): 0; `Cc1ccc(CC(=O)N2CCN(c3cccc(C(F)(F)F)c3)CC2)cc1`: 1 (active).
Next, `O=C(/C=C/c1ccccc1)C1C(=O)c2ccccc2C1=O`: 1 (active).
With `Cc1cccc(OCC(O)Cn2c(=N)n(CCN3CCCCC3)c3ccccc32)c1` (centres undefined), the manual score was -1 (active).
Next, `CCc1c(C)sc(NC(=O)CCc2ccc(OC)cc2)c1C(N)=O`: 0; `Cc1ccc(-c2n[nH]c(=S)n2/N=C/c2cccs2)cc1`: 0.5.
As to `O=C(c1ccc2nccnc2c1)N1CCN(Cc2ccc3c(c2)OCO3)CC1`, the manual score is 1 (active).
Next, `CN(C)c1nc(OCCNC(=O)COc2ccc(Cl)cc2Cl)nc(N2CCOCC2)n1`: -1 (active).
Consider `COc1ccc(NC(=O)Nc2cc(C)ccc2OC)cc1`, for which the manual score was 1 (active).
Turning to `CCOc1cccc(C(=O)NC(=S)Nc2ccccc2)c1`, the manual score was 0.
In the case of `Fc1cccc(/C=N/NC(=S)Nc2ccccc2Cl)c1`, the manual score was 0.5.
With `CN(C)CCCOc1nc2c(c(=O)n(C)c(=O)n2C)n1C`, the manual score was 0.
For the compound `Cc1ccc(C(=O)CC(=O)COc2ccc(Cl)cc2)cc1`, the manual score is 0.
`N=c1c2c(ncn1CCN1CCOCC1)Oc1ccc3ccccc3c1C2c1ccccc1` (centres undefined): the manual score was -1 (active).
